Only some compounds are listed: those with a hit (about 4% of all), similar ones and a draw of the others.
GDH-TPI counter: GDH-TPI coupled enzyme inhibition counter-screen; GDH-TPI coupled enzyme counterscreen, NADH absorbance; AID 588335; inhibition, % at 4.8 µM; 360,000 tested, 1.2% active; in the data active = inhibition above about 30%;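 note: 0% = DMSO wells and 100% = wells lacking the enzyme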
UGM FP inh: inhibitors of M. tuberculosis UDP-galactopyranose mutase; P9WIQ1; purified UGM, fluorescence polarization probe displacement; inhibition, % at 10 µM; 320,000 tested, 0.06% active; in the data active = inhibition above about 10%, passing the limit was not always enough
Target sequence (P9WIQ1 whole entry, looked up): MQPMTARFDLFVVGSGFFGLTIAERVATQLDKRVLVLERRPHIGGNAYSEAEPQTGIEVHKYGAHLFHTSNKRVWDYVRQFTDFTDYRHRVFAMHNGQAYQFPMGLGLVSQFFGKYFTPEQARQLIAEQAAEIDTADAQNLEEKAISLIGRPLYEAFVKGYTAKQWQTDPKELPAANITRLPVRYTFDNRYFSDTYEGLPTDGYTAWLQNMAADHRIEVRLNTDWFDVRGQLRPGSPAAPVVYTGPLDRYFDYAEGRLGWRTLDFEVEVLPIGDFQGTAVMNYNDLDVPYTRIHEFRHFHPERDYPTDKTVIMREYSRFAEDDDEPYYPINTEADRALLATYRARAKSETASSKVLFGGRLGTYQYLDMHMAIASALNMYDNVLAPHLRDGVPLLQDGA
Mtb FBA inh: inhibitors of M. tuberculosis fructose-bisphosphate aldolase | inhibition, % at 1 µM | P9WQA3 | 360,000 tested, 2.3% active | purified M. tuberculosis FBA, fluorescence read-out; in the data active = inhibition above about 27%;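 note: 0% = vehicle and 100% = reference inhibitor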
RecA splice inh: blocks M. tuberculosis RecA intein splicing; P9WHJ3; cell-free RecA intein splicing, fluorescence; inhibition, % (no concentration beside the values); 290,000 tested, 0.75% active; AID 2221; in the data active = inhibition above about 30%;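 note: 0% = vehicle wells and 100% = reference inhibitor control wells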
Mtb betalactam: beta-lactam sensitization of Mtb H37Rv; 330,000 tested, 0.27% active; M. tuberculosis H37Rv growth with meropenem, percent inhibition; inhibition, % at 25 µM; call rule not given here;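 note: growth measured after seven days incubation then overnight dye step; 0% = bacteria only wells and 100% = bacteria with antibiotic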
Rv3671c inh: inhibits the M. tuberculosis serine protease Rv3671c; 320,000 tested, 0.048% active; inhibition, % at 5.96 µM; P9WHR9; in the data active = inhibition above about 38%;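 note: extracellular domain of Rv3671c used as enzyme; 0% = enzyme with DMSO and 100% = no enzyme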
Numbers without * were called inactive; i = inactive; . = no result shown; + = active, no number.

SMILES	GDH-TPI counter	UGM FP inh	Mtb FBA inh	RecA splice inh	Mtb betalactam	Rv3671c inh
O=[N+]([O-])c1cc(C=Nc2ccc3ccccc3c2)ccc1Br	-7	-2	10	9	96	-3
COCc1ccc(CN2CCC(n3nccc3NC(=O)c3ccc4c(c3)OCO4)CC2)o1	-2	.	-1	.	.	.
C/C(=N\Nc1ccc(C(F)(F)F)cn1)c1ccncc1	56*	0	-2	1	-2	-1
CC(C)Cc1ccc(CN2CCCC(NC(=O)c3cnc4ccccn4c3=O)C2)cc1 (centres undefined)	7	0	19	0	56	1
Cc1ccc(S(=O)(=O)N/N=C/c2ccc(OCC(=O)N3CCOCC3)cc2)cc1	4	-2	1	-1	0	0
CCN(CC)Cc1c(O)ccc2c(C)c(CC(=O)OC)c(=O)oc12	24	-2	+	-136	-17	-2
O=C1c2cccc3c([N+](=O)[O-])ccc(c23)C(=O)N1c1ccccn1	23	3	0	-33	100	-2
C[C@@H]1CN([C@@H](C)CO)C(=O)c2cc(NC(=O)Nc3cccc4ccccc34)ccc2O[C@@H](C)CCCCO[C@H]1CN(C)C(=O)c1ccccc1	-9	.	8	.	.	.
CCOC(=O)c1cnc2ccc(C(=O)OC)cc2c1NCCCN1CCOCC1	53*	1	19	-4	5	.
O=C(CSc1nc2[nH]c(=O)cc(O)c2s1)Nc1ccc(Br)cc1	32*	0	6	.	-11	-1
Oc1ccccc1C1=NN(c2ccccc2)C(c2ccc(F)cc2)C1 (centres undefined)	1	2	1	-11	-4	.
Cc1ccc(-c2c(C(=O)N/N=C/c3c[nH]c4ccccc34)nnn2-c2nonc2N)cc1	47*	-1	4	2	1	18
Cc1cccc(C(=O)Nc2ccc(C(=O)N/N=C/c3ccc(C)o3)cc2)c1	41*	2	-3	.	-5	-21
O=C(NC1CCCCC1)N(Cc1cc2cc3c(cc2[nH]c1=O)OCCO3)CC1CCCO1 (centres undefined)	36*	4	23	-2	-3	5
Cn1c2nc(=O)n(-c3ccccc3)c(=O)c-2nc2c1CCCC2	19	.	184*	.	.	.
COc1ccc([N+](=O)[O-])cc1NC(=O)C(C)OC(=O)c1cccnc1Cl (centres undefined)	6	-1	-5	-5	9	1
Cc1ccc(CN2CCSc3ccc(C(=O)NCCCN4CCOCC4)cc32)cc1	9	-3	162*	-14	2	2
COCc1c(C(=O)N/N=C/c2c[nH]c3ccccc23)nnn1-c1nonc1N	44*	2	2	-1	-9	1
COCCN1CCn2c(nc3cc(NC(=O)NC4CCCCC4)ccc32)C1	4	-2	94*	.	4	6
COc1cc(/C=C/C(=O)NC(=O)c2ccccc2O)ccc1O	40*	-3	-4	3	7	-4
CC(C)=CCN1CCN(Cc2cccc3nonc23)CC1CCO (centres undefined)	-1	3	-2	-1	-2	-8
CCN1CCN(c2oc(/C=C/c3ccccc3)nc2C#N)CC1	48*	1	192*	-10	1	2
Cc1ccc([C@H]2C[C@@H](n3cc(-c4ccc(F)cc4)nn3)[C@H](O)CN2C(=O)c2cccs2)cc1	-7	.	-3	.	.	.
O=C(c1cccc(Cl)c1)N1CCN(c2ccc(N3CCOCC3)nn2)CC1	9	0	24	-7	-13	-5
C/C(=N\Nc1ccc(Cl)c(C(=O)O)c1)c1cccc2ccccc12	16	4	-1	2	1	1
SMILES	GDH-TPI counter	UGM FP inh	Mtb FBA inh	RecA splice inh	Mtb betalactam	Rv3671c inh
O=c1[nH][nH]c(=O)c2c(NS(=O)(=O)c3ccccc3)cccc12	4	1	4	5	-2	2
COc1ccc2nc(C)cc(SCC(=O)NNC(=O)COc3ccccc3)c2c1	12	2	-2	-3	4	-3
Cc1c(/C=N/NC(=O)COc2ccccc2[N+](=O)[O-])c2ccccc2n1C	34*	0	-4	-1	1	-2
CC(Oc1ccc2c3c(c(=O)oc2c1)CCCC3)C(=O)NCCCn1ccnc1 (centres undefined)	16	-1	25	3	0	-4
CO/N=C/C=C1/N(C)c2ccccc2C1(C)C	60*	0	-2	-1	-3	3
O=C1Cc2cccc(=O)c(O)c2C(=O)O1	12	.	-3	.	.	.
Cn1c(=O)c2cc(NC(=O)NCCc3cccs3)ccc2n1Cc1ccccc1	14	.	141*	.	.	.
O=C(c1ccco1)N1CCN(Cc2cccc3ccccc23)CC1	4	1	3	3	4	14
Cc1ccc(N=C2C(=O)Nc3ccccc32)cc1C	8	-1	4	4	13	7
C1CCN(Cc2nnnn2C2CCCC2)CC1	2	2	0	0	-5	-11
CC(C)(O)[C@H](O)Cc1cc2ccc(=O)oc2cc1O[C@@H]1O[C@H](CO)[C@@H](O)[C@H](O)[C@H]1O	13	4	6	.	2	-2
Cc1csc(Nc2nc(N)c(C(=O)Nc3ccccc3)o2)n1	35*	1	-1	1	0	5
O=C(CN1C(=O)NC2(CCCCC2)C1=O)Oc1ccc2ccc(=O)oc2c1	14	0	+	.	-5	-2
O=C(C1CCN(Cc2ccc(Cl)cc2)CC1)N1CCN(C(c2ccccc2)c2ccccc2)CC1	5	0	2	13	99	9
CCC/C(=N\NC(=O)CCC(=O)NCc1ccccc1)c1ccccc1	8	6	0	-1	-8	7
O=C(O)/C=C\C(=O)Nc1ccc(Oc2ccc(Br)cc2)cc1	1	0	1	32*	1	11
CC(C)CN(Cc1c(O)ccc2c3c(c(=O)oc12)CCC3)CC(C)C	9	0	+	-11	4	3
Cn1ccc(C(=O)N/N=C/c2cccnc2)n1	-12	9	-4	.	1	-3
Cc1cc(C)cc(Cn2c3ccc(NC(=S)NC4CCCCC4)cc3c(=O)n2C)c1	4	.	17	.	.	.
N#Cc1ccc(CSc2nnc(-c3cccnc3)o2)cc1	-12	-1	-2	0	-2	4
CCCc1[nH]nc2c1C(c1cccnc1)C(C#N)=C(N)O2 (centres undefined)	2	0	-2	.	-10	-1
Cc1ccccc1OCCn1cc(C(=S)N2CCCC2)c2ccccc21	0	11*	-3	.	-10	-8
